23 compounds from PubChem BioAssay (Tox21) can be followed below.

Values joined by “and” are separate entries in the source; they are usually repeats but may differ in a detail not shown here. Equal entries are not always repeated. Inconclusive results are not listed. More than one record can exist for a structure, and the calls need not agree. Active and inactive are the calls of the source. Unless noted, the call rests on the fitted dose curve; in most records, active means well fitted curve in the direction sought with a large enough effect in the repeat runs; inconclusive means weak or mixed curves; inactive means no such curve, though single readings can be large; an effect the other way counts as inactive or inconclusive.

Assay [1] in a line: qHTS assay for small molecule agonists of the p53 signaling pathway (AID 651631; calls by dose curve; further: nearly all actives have a fitted effect of over 15% in size; further: potency means the concentration at half of the fitted maximal effect). The method, boiled down: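 Fluorescence intensity from cleaved LiveBLAzer B/G substrate (2 h, room temperature) served as the signal. Beforehand, HCT-116 reporter cells bearing p53 response elements were treated 16 h at 37 °C with DMSO-dissolved compounds.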
Assay [2] in a line: qHTS assay for small molecules that induce genotoxicity in human embryonic kidney cells expressing luciferase-tagged ATAD5 (AID 651632). Further: nearly all actives have a fitted effect of over 15% in size. Further: potency means the concentration at half of the fitted maximal effect. The method in brief:
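ATAD5-luc HEK293T, 2,000 cells/well; cpd or DMSO pin-transferred; 16 hr, 37C/5% CO2; Amplite 30 min RT; luminescence.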

Assay [3] is described as follows: qHTS assay for small molecule agonists of the p53 signaling pathway - cell viability (AID 651633; calls by dose curve; further: nearly all actives have a fitted effect of over 30% in size; further: potency means the concentration at half of the fitted maximal effect). The method, boiled down: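 p53RE-bla cells, seeded at 4,000 per well and rested 5 h at 37 C/5% CO2, received compounds in DMSO for 16 h at 37 C. CellTiter-Glo was then added, and luminescence was read after 30 min at room temperature to gauge cytotoxicity.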
(In general: qHTS replaces the single test concentration by a dilution series.)

A short description of assay [4]: qHTS assay for small molecules that induce genotoxicity in human embryonic kidney cells expressing luciferase-tagged ATAD5 - cell viability (AID 651634; calls by dose curve; further: nearly all actives have a fitted effect of over 25% in size; further: potency means the concentration at half of the fitted maximal effect). The method in brief:
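Fluorescence from CellTiter-Fluor, reporting protease activity within live cells, served as the viability read-out. HEK293T cells carrying luciferase-tagged ATAD5 had been treated with compound for 15.5 hr at 37C.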

Assay [5] in a line: qHTS assay for small molecule disruptors of the mitochondrial membrane potential - cell viability (AID 720634; calls by dose curve; further: nearly all actives have a fitted effect of over 20% in size; further: potency means the concentration at half of the fitted maximal effect). The method, boiled down:
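Cells: HepG2, 2,000/well, attached overnight. Compound 1 hr, 37 C/5% CO2. +m-MPI dye, +CellTiter-Glo 30 min RT. Readout: luminescence (ATP).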

A short description of assay [6]: qHTS assay for small molecule disruptors of the mitochondrial membrane potential (AID 720635). Further: potency means the concentration at half of the fitted maximal effect. The method in brief: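 HepG2 cells (2,000/well) attached overnight at 37C, then took compound for 1 hr at 37C, 5% CO2. Mito-MPS dye was added for 30 min; fluorescence was read at 490/535 nm (monomers) and 540/590 nm (aggregates).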
Assay [7] can be described thus: qHTS assay to test for compound auto fluorescence at 590 nm (red) in HepG2 cells (AID 720674). The method, boiled down: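 Compound auto-fluorescence is scored relative to Rose Bengal sodium, measured at 540/590 nm in live HepG2 cultures after 1 hr compound contact (37 C, 5% CO2).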
A short description of assay [8]: qHTS assay to test for compound auto fluorescence at 535 nm (green) in HepG2 cells (AID 720675).
The nature of assay [9]: qHTS assay to test for compound auto fluorescence at 590 nm (red) in HEK293 cells (AID 720679). The method, boiled down:
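Each well held 2,000 HEK293 cells in medium containing 10% dialyzed FBS. Following 4-5 hr attachment at 37C, 23 nL test compound or DMSO was added; plates sat overnight, and red fluorescence (540/590nm) was recorded.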

Assay [10] can be described thus: qHTS assay to test for compound auto fluorescence at 460 nm (blue) in HEK293 cells (AID 720678). The method, boiled down: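 Cells were seeded and left to adhere for 4-5 hr at 37C. Compounds were then pin-transferred. After an overnight incubation at 37C under 5% CO2, intrinsic fluorescence at 405/460 nm was measured and referenced to triamterene.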

`N#CC(c1ccccc1)c1ccccc1`: the Potency entry in [1], in assay [2], in assay [3], in [4] and in assay [5] was “inactive” each time. Besides, in assay [6], the Potency was 7.69 µM (active). Besides, the compound was classed as inactive in assay [7], in assay [8] and in [9].

Take `CC(C)(C#N)N=NC(C)(C)C#N`: the Potency entry in [1], in [2], in assay [3], in assay [4], in assay [5] and in [6] was “inactive” each time. Besides, in [10], the Potency entry was “inactive”. Also, the call in assay [7], in assay [8] and in assay [9] was inactive.

`CCN(CC)C(=O)C(C)Oc1cccc2ccccc12` (stereo not drawn): the Potency result in [1], in assay [2], in assay [3], in [4], in assay [5] and in assay [6] was “inactive” in each case. The compound was classed as inactive in assay [7], in assay [8] and in assay [9].

For `CN(C)c1ccccc1`, the Potency entry in assay [1], in assay [2], in assay [3], in assay [4], in [5] and in assay [6] was “inactive” each time. Besides, the Potency entry in [10] is “inactive”. The compound was called inactive in assay [7], in assay [8] and in [9].

Take `[CH3][Sn]([Cl])([Cl])[Cl]`: the Potency entry in assay [1], in [2], in assay [3], in assay [4], in assay [5] and in assay [6] was “inactive” in each case. In addition, the Potency result in assay [10] was “inactive”. Besides, the compound was classed as inactive in assay [7], in assay [8] and in assay [9].

For the compound `CC(C)CON=O`, the Potency entry in assay [1], in assay [2], in assay [3], in [4], in assay [5] and in assay [6] was “inactive” throughout. In [10], the Potency result is “inactive”. In addition, the compound was called inactive in [7], in assay [8] and in assay [9].

`CC1(C)C(C(=O)OC(C#N)c2cccc(Oc3ccccc3)c2)C1(C)C` (stereo not drawn): the Potency entry in assay [1], in [2], in [3], in assay [4] and in assay [10] was “inactive” each time. In addition, the Potency is 54.4 µM (active) in assay [5] and 30.9 µM (active) in [6]. In addition, the result in assay [7], in assay [8] and in assay [9] was inactive.

In the case of `ClCc1ccccn1`, the Potency entry in assay [1], in assay [2], in [3], in assay [4], in assay [5] and in assay [6] was “inactive” throughout. Further, the Potency result in [10] is “inactive”. Further, the outcome in assay [7], in assay [8] and in assay [9] was inactive.

For `CCCCOCCOC(C)=O`, the Potency result in [1], in [2], in assay [3], in assay [4], in assay [5] and in assay [10] was “inactive” throughout. Besides, the Potency in [6] was 53 µM (active). Moreover, the compound was called inactive in assay [7], in [8] and in [9].

For `NC(=O)CN1CCCC1=O`, the Potency entry in assay [1], in assay [2], in [3], in [4], in assay [5] and in [6] was “inactive” each time. Besides, the Potency result in [10] is “inactive”. Further, the compound was called inactive in assay [7] and in [8].

As to `N#CCCCCC#N`, the Potency entry in assay [1], in assay [2], in assay [3], in [4], in assay [5] and in [6] was “inactive” in each case. Also, in [10], the Potency result is “inactive”. For the same compound, the call in [7], in assay [8] and in assay [9] was inactive.

For the compound `CNC(=S)S`, the Potency result in assay [1], in assay [2], in assay [3], in assay [4], in assay [5] and in assay [6] was “inactive” each time. The Potency result in assay [10] is “inactive”. The outcome in assay [7] and in [8] was inactive.

Consider `Oc1ccc(Cl)cc1Cl`, for which the Potency result in assay [1], in [2], in assay [3], in assay [4], in assay [5] and in assay [10] was “inactive” each time. Besides, the Potency in assay [6] was 30.4 µM (active) and 27.3 µM (active). Besides, the outcome in [7], in assay [8] and in assay [9] was inactive.

As to `N#Cc1c(Cl)c(Cl)c(Cl)c(C#N)c1Cl`, the Potency was 21.3 µM (active) and 30.6 µM (active) in [1]; 424 nM (active) and 864 nM (active) in [2]; 6.73 µM (active) and 9.69 µM (active) in assay [3]; 30 µM (active) and 8.63 µM (active) in assay [4]; 19 µM (active) and 21.7 µM (active) in [5]; 3.37 µM (active) and 27.3 µM (active) in assay [6]. Further, the result in assay [7] and in assay [8] was inactive. For the same compound, the Potency result in [10] is “inactive”.

With `CCCCC(C#N)(Cn1cncn1)c1ccc(Cl)cc1` (stereo not drawn), the Potency result in assay [1], in assay [2], in assay [3], in [4] and in assay [5] was “inactive” in each case. Further, the outcome in [7], in [8] and in assay [9] was inactive.

Consider `Cc1cccc(N=Nc2ccc(N(C)C)cc2)c1`, for which the Potency in assay [2] was 986 nM (active) and 1.93 µM (active); in assay [4], 35 µM (active) and 27.3 µM (active); in [5] it was 19.7 µM (active) and 21.7 µM (active); in assay [6] it was 24.8 µM (active) and 27.3 µM (active). The Potency entry in [3] and in assay [10] was “inactive” in each case. In addition, the result in assay [7] and in [8] was inactive.

With `COc1ccc(C=O)cc1OC`, the Potency result in [1], in assay [2], in assay [3], in assay [4], in assay [5] and in assay [10] was “inactive” throughout. Besides, the result in assay [7], in [8] and in [9] was inactive.

Regarding `Cc1ccc(N=CN(C)C=Nc2ccc(C)cc2C)c(C)c1`, the Potency entry in assay [1], in assay [2], in [4], in [5] and in assay [6] was “inactive” each time. In addition, the Potency result in assay [3] was “inactive and 54.7 µM (active)”. Besides, the compound was called inactive in [7], in assay [8] and in assay [9].

Regarding `COC(=O)Nc1nc2ccccc2[nH]1`, in assay [1], the Potency was 7.7 µM (active) and 13.7 µM (active). The Potency entry in assay [2], in [3], in [4], in [5] and in [10] was “inactive” each time. Moreover, the compound was classed as inactive in assay [7], in assay [8] and in assay [9].

Consider `CS(=O)(=O)NC(=O)c1cc(Oc2ccc(C(F)(F)F)cc2Cl)ccc1[N+](=O)[O-]`, for which the Potency result in assay [1], in assay [2], in [3], in [4] and in assay [10] was “inactive” each time. Moreover, the outcome in assay [7] and in assay [8] was inactive.

Take `C[N+](C)(C)C`: the Potency result in [1], in assay [2], in [3], in assay [4] and in assay [10] was “inactive” each time. Moreover, the call in [7], in assay [8] and in assay [9] was inactive.

With `N#Cc1nn(-c2c(Cl)cc(C(F)(F)F)cc2Cl)c(N)c1S(=O)C(F)(F)F` (stereo not drawn), the Potency result in assay [2], in assay [3] and in [4] was “inactive” each time. For the same compound, the Potency in assay [5] was 10.6 µM (active) and 1.54 µM (active); in [6], 5.31 µM (active) and 1.54 µM (active). The outcome in [7] and in assay [8] was inactive.

In the case of `CC1(C)Cc2cccc(O)c2O1`, the Potency result in assay [2], in [3], in assay [4], in assay [5], in [6] and in assay [10] was “inactive” in each case. Moreover, the call in assay [7] and in assay [8] was inactive.
